# Records with an inconclusive call do not appear. A call without a number means that no potency is given here. Unmarked numbers belong to inactive results. Calls of active or inactive are those of the source. Unless noted, the call rests on the fitted dose curve; in most records, active means well fitted curve in the direction sought with a large enough effect in the repeat runs; inconclusive means weak or mixed curves; inactive means no such curve, though single readings can be large; an effect the other way counts as inactive or inconclusive.
# Experiments:
# [1] = molecular target: Retinoic acid receptor RXR-alpha (Homo sapiens) (UniProt P19793); assay: qHTS assay to identify small molecule agonists of the RXR signaling pathway (AID 1159527; calls by dose curve; further: nearly all actives have a fitted effect of over 35% in size; further: potency means the concentration at half of the fitted maximal effect)
# Retinoic acid receptor RXR-alpha (Homo sapiens), sequence (P19793 whole entry, looked up): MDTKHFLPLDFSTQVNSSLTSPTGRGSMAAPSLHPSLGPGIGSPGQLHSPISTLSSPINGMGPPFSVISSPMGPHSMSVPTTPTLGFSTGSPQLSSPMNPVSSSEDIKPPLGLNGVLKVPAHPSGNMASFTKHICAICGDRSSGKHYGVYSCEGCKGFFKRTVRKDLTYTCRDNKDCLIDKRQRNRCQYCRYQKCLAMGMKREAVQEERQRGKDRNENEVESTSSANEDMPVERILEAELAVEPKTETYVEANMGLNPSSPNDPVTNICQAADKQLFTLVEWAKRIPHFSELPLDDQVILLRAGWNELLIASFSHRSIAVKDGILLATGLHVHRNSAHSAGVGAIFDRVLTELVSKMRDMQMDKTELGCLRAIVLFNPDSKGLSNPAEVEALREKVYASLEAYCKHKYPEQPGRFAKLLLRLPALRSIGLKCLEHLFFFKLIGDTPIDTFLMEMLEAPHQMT
# Outline: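 Cells plated at 2,000/well, rested 5 hr at 37 C, pin-dosed with DMSO compound solutions, incubated 16 hr, then loaded with B/G FRET substrate for 2 hr at RT before dual-emission fluorescence reading.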
# [2] = qHTS assay to identify small molecule agonists of the RXR signaling pathway - cell viability counter screen (AID 1159529); further: nearly all actives have a fitted effect of over 50% in size; further: potency means the concentration at half of the fitted maximal effect;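 on activity change, negative = cytotoxicity: HEK 293T cells carrying an RXR-alpha UAS beta-lactamase reporter; series mostly up to about 77 µM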
# Outline: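 Steps: seed RXR-alpha-UAS-bla HEK 293T cells in assay medium containing 2% charcoal-stripped FBS; incubate 5 hr; add compounds in DMSO; incubate 16 hr at 37 C; after the bla read, add CellTiter-Glo and read luminescence at 30 min.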
# [3] = qHTS assay to identify small molecule antagonists of the retinoid acid receptor (RAR) signaling pathway - cell viability counter screen (AID 1159551); further: nearly all actives have a fitted effect of over 35% in size
# Outline: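 C3RL4 RARE-luciferase cells, 1,000/well, incubated overnight, then dosed with compound plus 1 uM retinol (final). After 6 hr at 37 C, viability read by CellTiter-Glo ATP luminescence following 30 min at room temperature.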
# [4] = qHTS assay to identify small molecule antagonists of the retinoic acid receptor (RAR) signaling pathway (AID 1159552; further: nearly all actives have a fitted effect of over 50% in size; further: potency means the concentration at half of the fitted maximal effect)
# Outline: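 Retinol at 1 uM final stimulated RARE-luciferase expression in C3RL4 cells exposed to test compounds for 6 hr at 37 C. Reduced luminescence, read 30 min after detection reagent, indicated pathway antagonism.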
# [5] = qHTS assay to identify small molecule agonists of the retinoic acid receptor (RAR) signaling pathway (AID 1159553); further: potency means the concentration at half of the fitted maximal effect
# Outline: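 C3RL4 RARE-luciferase cells were seeded at 1,000/well and grown overnight at 37 C, then exposed to compounds for 6 hr at 37 C, 5% CO2. Luciferase reagent was added and luminescence was read after 30 min at room temperature.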
# [6] = qHTS assay to identify small molecule antagonists of the estrogen related receptor (ERR) signaling pathway - cell viability counter screen (AID 1224818); further: series mostly up to about 46 µM
# Outline: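 ERR cells, 2,000 per well, compound added after 6 h and incubated 17.5 h at 37 C. Viability read by CellTiter-Fluor fluorescence after a further 30 min at 37 C.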
# [7] = qHTS assay to identify small molecule agonists of the estrogen related receptor (ERR) signaling pathway (AID 1224820)
# Outline: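 ERR reporter cells (NTP line) plated 2,000/well, incubated 6 h at 37 C/5% CO2, then pinned with compounds in DMSO and held 18 h at 37 C. One-Glo added; luminescence read after 30 min at room temperature.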
# [8] = system: estrogen-related receptor alpha (ERRalpha) with PGC-1alpha coactivator, human; assay: qHTS assay to identify small molecule antagonists of the estrogen related receptor signaling pathway with the pleiotropic PPARgamma coactivator (PGC) (AID 1224821; calls by dose curve;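 further: series mostly up to about 46 µM; lower luminescence signal means antagonism of PGC/ERR signalling; nearly all actives have a fitted effect of over 50% in size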)
# Outline: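 Cells engineered for PGC/ERR signalling (line from NTP) were plated 6 h at 37 C/5% CO2, then exposed to DMSO-dissolved compound for 18 h at 37 C. Luciferase activity was read by One-Glo luminescence after 30 min at room temperature.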
# [9] = qHTS assay to identify small molecule antagonists of the estrogen related receptor signaling pathway with the pleiotropic PPARgamma coactivator (PGC) cell viability counter screen (AID 1224822; further: series mostly up to about 46 µM)
# Outline: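 PGC/ERR cells rested 6 h, then compound-treated 17.5 h at 37 C. CellTiter-Fluor added for 30 min at 37 C, viability measured by fluorescence intensity.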
# [10] = qHTS assay to identify small molecule antagonists of the estrogen related receptor (ERR) signaling pathway (AID 1224819;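 further: luminescence from an ERR-driven luciferase reporter measured with One-Glo reagent; series mostly up to about 46 µM; nearly all actives have a fitted effect of over 50% in size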)
# Outline: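 ERR reporter cell line (NTP) plated at 2,000 cells/well, settled 6 h at 37C/5% CO2, then exposed to LOPAC compounds for 18 h at 37C. One-Glo luciferase luminescence read after 30 min at room temperature.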
structure (smiles),measurement,setting,value
CCN(C)N=O,Potency,[1],inactive
same,Potency,[2],inactive
same,Potency,[3],inactive
same,Potency,[4],inactive
same,Potency,[5],inactive
ClCc1ccccc1,Potency,[1],inactive
same,Potency,[2],inactive
same,Potency,[3],inactive
same,Potency,[4],inactive
same,Potency,[5],inactive
CN1C(=O)C(O)N=C(c2ccccc2)c2cc(Cl)ccc21 (centres undefined),Potency,[1],inactive
same,Potency,[2],inactive
same,Potency,[3],inactive
same,Potency,[4],63.3 µM (active)
same,Potency,[5],inactive
CC(=O)NC1CCSC1=O (centres undefined),Potency,[1],inactive
same,Potency,[2],inactive
same,Potency,[3],inactive
same,Potency,[4],inactive
same,Potency,[5],inactive
Oc1ccc(Cl)c(Cl)c1Cl,Potency,[1],inactive
same,Potency,[2],inactive
same,Potency,[3],inactive
same,Potency,[4],63.4 µM (active)
same,Potency,[5],inactive
Sc1ccccc1Cl,Potency,[1],inactive
same,Potency,[2],inactive
same,Potency,[3],inactive
same,Potency,[4],inactive
same,Potency,[5],inactive
CN1C(=O)NC(=O)C(C)(C2=CCCCC2)C1=O (centres undefined),Potency,[1],inactive
same,Potency,[2],inactive
same,Potency,[3],inactive
same,Potency,[4],inactive
same,Potency,[5],inactive
NNC(=O)c1cccnc1,Potency,[1],inactive
same,Potency,[2],inactive
same,Potency,[3],inactive
same,Potency,[4],inactive
same,Potency,[5],30.7 µM (active)
O=C(O)c1ccccc1C(=O)Nc1cccc2ccccc12,Potency,[1],inactive
same,Potency,[2],inactive
same,Potency,[3],inactive
same,Potency,[4],inactive
same,Potency,[5],inactive
N#CCc1ccccc1,Potency,[1],inactive
same,Potency,[2],inactive
same,Potency,[3],inactive
same,Potency,[4],inactive
same,Potency,[5],inactive
CCOC(=O)CBr,Potency,[1],inactive
same,Potency,[2],inactive
same,Potency,[3],inactive
same,Potency,[4],inactive
same,Potency,[5],inactive
Cc1ccc(N)cc1C,Potency,[1],inactive
same,Potency,[2],inactive
same,Potency,[3],inactive
same,Potency,[4],inactive
same,Potency,[5],69.1 µM (active)
CC(C)(Cl)[N+](=O)[O-],Potency,[1],inactive
same,Potency,[2],inactive
same,Potency,[3],inactive
same,Potency,[4],inactive
same,Potency,[5],inactive
Nc1nc(N)nc(N)n1,Potency,[1],inactive
same,Potency,[2],inactive
same,Potency,[3],inactive
same,Potency,[4],inactive
same,Potency,[5],inactive
O=C(O)C(F)(F)C(F)(F)C(F)(F)C(F)(F)C(F)(F)C(F)(F)C(F)(F)C(F)(F)C(F)(F)C(F)(F)F,Potency,[1],11.6 µM (active)
same,Potency,[2],inactive
same,Potency,[3],inactive
same,Potency,[4],inactive
same,Potency,[5],inactive
CN(N=O)c1ccc([N+](=O)[O-])cc1,Potency,[1],inactive
same,Potency,[2],inactive
same,Potency,[3],inactive
same,Potency,[4],inactive
same,Potency,[5],inactive
CCOC(=O)C(Cl)C(C)=O (centres undefined),Potency,[1],inactive
same,Potency,[2],inactive
same,Potency,[3],inactive
same,Potency,[4],inactive
same,Potency,[5],inactive
CCOP(=O)(OCC)Oc1ccc([N+](=O)[O-])cc1,Potency,[1],inactive
same,Potency,[2],inactive
same,Potency,[3],inactive
same,Potency,[4],inactive
same,Potency,[5],inactive
C=CCCl,Potency,[1],inactive
same,Potency,[2],inactive
same,Potency,[3],inactive
same,Potency,[4],inactive
same,Potency,[5],inactive
O=[N+]([O-])c1cc(C(F)(F)F)cc([N+](=O)[O-])c1Cl,Potency,[1],inactive
same,Potency,[3],inactive
same,Potency,[4],inactive
same,Potency,[5],inactive
CCCCN=C=O,Potency,[1],inactive
same,Potency,[2],inactive
same,Potency,[3],inactive
same,Potency,[4],inactive
same,Potency,[5],inactive
COc1cc(CC(C)N)cc2c1OCO2 (centres undefined),Potency,[1],inactive
same,Potency,[2],inactive
same,Potency,[3],inactive
same,Potency,[4],inactive
same,Potency,[5],inactive
CC1C(=O)C[C@]2(C(C)C)C[C@H]12 (some centres undefined),Potency,[1],inactive
same,Potency,[2],inactive
same,Potency,[3],inactive
same,Potency,[4],inactive
same,Potency,[5],inactive
CCCCC(O)(Cn1cncn1)c1ccc(Cl)cc1Cl (centres undefined),Potency,[2],54.9 µM (active)
O=C(C(Cl)(Cl)Cl)C(Cl)(Cl)Cl,Potency,[1],inactive
same,Potency,[2],inactive
same,Potency,[3],inactive
same,Potency,[4],inactive
same,Potency,[5],inactive
O=C(O)C(F)(F)C(F)(F)C(F)(F)C(F)(F)C(F)(F)C(F)(F)C(F)(F)C(F)(F)C(F)(F)F,Potency,[1],inactive
same,Potency,[3],inactive
same,Potency,[5],inactive
CC1CC(CC2CCC(N)C(C)C2)CCC1N (centres undefined),Potency,[1],inactive
same,Potency,[3],inactive
same,Potency,[5],inactive
C=COC(C)=O,Potency,[1],inactive
same,Potency,[2],inactive
same,Potency,[3],inactive
same,Potency,[4],inactive
same,Potency,[5],inactive
Brc1ccccc1,Potency,[1],inactive
same,Potency,[2],inactive
same,Potency,[3],inactive
same,Potency,[4],inactive
same,Potency,[5],inactive
CCCCN(N=O)C(=N)N[N+](=O)[O-],Potency,[1],inactive
same,Potency,[3],inactive
same,Potency,[5],inactive
COc1cc(Cl)c(OC)cc1Cl,Potency,[1],inactive
same,Potency,[3],inactive
same,Potency,[4],inactive
same,Potency,[5],inactive
CC(C)=CCOc1c2occc2cc2ccc(=O)oc12,Potency,[1],inactive
same,Potency,[2],inactive
same,Potency,[3],inactive
same,Potency,[4],inactive
same,Potency,[5],inactive
same,outcome,[6],inactive
same,outcome,[7],inactive
same,Potency,[8],inactive
same,Potency,[9],inactive
O=[Se]=O,Potency,[1],inactive
same,Potency,[2],inactive
same,Potency,[3],inactive
same,Potency,[4],inactive
same,Potency,[5],inactive
CCBr,Potency,[1],inactive
same,Potency,[2],inactive
same,Potency,[4],inactive
same,Potency,[5],inactive
O=[N+]([O-])c1ccc(F)c([N+](=O)[O-])c1,Potency,[1],inactive
same,Potency,[3],inactive
same,Potency,[4],inactive
same,Potency,[5],inactive
Nc1nc(=S)[nH][nH]1,Potency,[1],inactive
same,Potency,[2],inactive
same,Potency,[3],inactive
same,Potency,[4],inactive
same,Potency,[5],inactive
O=S(=O)(O)C(F)(F)C(F)(F)C(F)(F)C(F)(F)F,Potency,[1],6.54 µM (active)
same,Potency,[2],inactive
same,Potency,[3],inactive
same,Potency,[4],18.3 µM (active)
same,Potency,[5],inactive
same,outcome,[6],inactive
same,outcome,[10],inactive
same,outcome,[7],inactive
same,Potency,[8],inactive
same,Potency,[9],inactive
CS/C(C)=N/OC(=O)N(C)SN(C)C(=O)O/N=C(\C)SC,Potency,[2],49 µM (active)
NCC(CC(=O)O)c1ccc(Cl)cc1 (centres undefined),activation,[1],1.21% [at 0.29 µM]
same,"activity change, negative = cytotoxicity",[2],15% [at 0.29 µM]
same,"activity change, negative = cytotoxicity",[3],-0.97% [at 0.349 µM]
same,outcome,[6],inactive
same,outcome,[10],inactive
same,outcome,[7],inactive
same,Potency,[8],inactive
same,Potency,[9],inactive

# — PubChem BioAssay (Tox21)
